# Platelet DG rel = inhibitors of platelet dense granule secretion, primary screen, cell-based, MLPCN, human platelets | human platelet-rich plasma, SFLLRN dense granule ATP release, luminescence | inhibition, %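 (compounds screened at 7.5 µM in platelet-rich plasma)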 | actives 0.22% (n = 300,000) | AID 1663, 2009;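 active = mean replicate score, as percent of positive control, at or above 50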
# SENP8 block-1 = SENP8 protease inhibitors, primary screen, biochemical, luminescence; AID 2540, 2010; purified SENP8, Z-RLRGG-aminoluciferin cleavage; actives 1.2% (n = 330,000); inhibition, % at 10 µM; in the data active = inhibition above about 50%
# Target sequence (Q96LD8 whole entry, looked up): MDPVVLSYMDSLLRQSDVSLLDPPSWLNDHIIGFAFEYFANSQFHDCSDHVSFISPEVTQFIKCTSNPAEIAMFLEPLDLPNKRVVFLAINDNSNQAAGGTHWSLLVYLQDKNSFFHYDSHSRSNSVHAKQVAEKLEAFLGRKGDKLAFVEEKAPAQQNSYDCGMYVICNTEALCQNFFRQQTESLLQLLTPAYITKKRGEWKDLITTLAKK
# SENP6 inh = SENP6 protease inhibitors, primary screen, biochemical, luminescence, uHTS; Sentrin-specific protease 6 (Homo sapiens), Q9GZR1; Recombinant SENP6 catalytic domain, aminoluciferin luminescence; inhibition, % at 10 µM; actives 1.8% (n = 330,000); AID 2599, 2010;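 active = inhibition above about 50% at the single tested dose, limit read from the data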;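 note: plate controls were DMSO wells with enzyme for no effect and DMSO wells lacking enzyme for full effect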
# SENP8 block-2 = human SENP8 protease inhibitors, primary screen, biochemical, fluorescence, Nedd8 protein substrate, uHTS | inhibition, % at 20 µM | recombinant SENP8 | Sentrin-specific protease 8 (Homo sapiens), Q96LD8 | actives 0.64% (n = 360,000); in the data active = inhibition mostly above about 40%, no sharp cut-off; inactive = mostly below about 27%
# SENP7 block = SENP7 protease inhibitors, primary screen, biochemical, luminescence, uHTS; Sentrin-specific protease 7 (Homo sapiens), Q9BQF6; recombinant SENP7, Z-RLRGG-aminoluciferin luminescence, 40 min; inhibition, % at 5 µM; actives 1.5% (n = 330,000); AID 434973, 2010;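 active = inhibition above about 50% at the single test dose, limit read from the data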;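 note: plate controls were DMSO with enzyme for no effect and no enzyme buffer wells for full effect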
# Target sequence (Q9BQF6 706-1050 limits assumed): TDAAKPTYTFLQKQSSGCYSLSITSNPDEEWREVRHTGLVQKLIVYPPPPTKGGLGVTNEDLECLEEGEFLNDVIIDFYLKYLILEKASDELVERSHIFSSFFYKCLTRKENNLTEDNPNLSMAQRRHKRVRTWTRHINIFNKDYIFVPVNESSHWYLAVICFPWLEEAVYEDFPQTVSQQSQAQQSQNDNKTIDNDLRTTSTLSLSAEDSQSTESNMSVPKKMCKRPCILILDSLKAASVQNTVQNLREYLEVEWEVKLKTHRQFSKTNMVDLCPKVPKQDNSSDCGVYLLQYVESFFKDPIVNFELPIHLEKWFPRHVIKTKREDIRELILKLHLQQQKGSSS
# SENP8 confirm = SENP8 protease inhibitors, retest, confirmation, biochemical, luminescence, single concentration; actives 40% (n = 6,200); Recombinant SENP8, Z-RLRGG-aminoluciferin luminescence, 60 min; AID 488912, 2010; shares compounds with SENP7 block; inhibition, % at 12.5 µM;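 active = mean inhibition across replicates above about 50%, limit read from the data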
# SENP6 confirm = SENP6 protease inhibitors, confirmation, biochemical, luminescence, single concentration. shares compounds with SENP7 block. recombinant SENP6, Z-RLRGG-aminoluciferin luminescence. inhibition, % at 12.5 µM. actives 58% (n = 6,200). AID 488915, 2010
# SENP7 confirm = SENP7 protease inhibitors, retest, confirmation, biochemical, luminescence, single concentration. shares compounds with SENP7 block. actives 69% (n = 6,200). recombinant SENP7, Z-RLRGG-aminoluciferin luminescence, 40 min. inhibition, % at 12.5 µM
# Casp3 select = caspase-3 protease inhibitors, confirmation, selectivity assay for SENP inhibitor project, biochemical, single concentration | shares compounds with SENP7 block | purified caspase-3, Z-DEVD-aminoluciferin luminescence, 60 min | inhibition, % at 12.5 µM | actives 60% (n = 6,200);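 active = mean inhibition above about 50%, limit read from the data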;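 note: plate controls were enzyme with DMSO for no effect and wells without caspase-3 for full effect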
# Luc interf = interferes with luciferase luminescence in SENP counter-screen; shares compounds with SENP7 block; Pre-incubated SENP8/Z-RLRGG-aminoluciferin, luciferase luminescence interference; inhibition, % at 12.5 µM; actives 39% (n = 6,200); AID 488919;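 active = mean inhibition above about 50% when retested at one dose, limit read from the data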;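 note: plate controls were DMSO wells with completed reaction for no effect and substrate without enzyme for full effect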
# Active calls of the source: *; i = inactive; . = no result given. Sampled rows, rich in hits. Any-hit rate of the full collection: about 2.4%.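 Rule for the calls, unless noted: active = mean inhibition above about 50% in the one-dose retest (limit read from the data); inactive = the rest.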
SMILES,Platelet DG rel,SENP8 block-1,SENP6 inh,SENP8 block-2,SENP7 block,SENP8 confirm,SENP6 confirm,SENP7 confirm,Casp3 select,Luc interf
Cc1ccc(NC(=O)c2cnccn2)cc1C,10,39,69*,12,71*,66*,61*,83*,84*,63*
COc1ccc(/C=N/Nc2cc(N(C)C)nc(N(C)C)n2)cc1,-12,17,80*,-6,72*,38,82*,81*,-2,-5
CC(=O)C1=CCC(c2ccc(C)o2)N(S(=O)(=O)c2ccc(C)cc2)C1 (stereo not given),.,.,.,18,.,.,.,.,.,.
CCOC(=O)C1(C)CCN1C(=O)c1cc2ccccc2s1 (stereo not given),.,.,.,6,.,.,.,.,.,.
CCCCc1ccc(NC(=S)NCc2ccc(OC)cc2)cc1,7,-6,-24,20,-6,.,.,.,.,.
O=C(O)/C=C\c1cc2c(cc1[N+](=O)[O-])OCO2,4,-7,-9,-19,-4,.,.,.,.,.
O=C(Nc1ccc(Br)cc1F)c1ccc2c(c1)OCCO2,2,80*,90*,3,86*,-3,86*,98*,84*,19
Cc1cccnc1Nc1nc(-c2ccc(F)cc2)cs1,-2,89*,92*,27,93*,89*,93*,101*,74*,53*
CCOc1ccc(OCc2cccc(C(=O)N3CCCC3)c2)cc1,2,9,13,0,8,.,.,.,.,.
COc1ccc(Cc2nnc(SCC(=O)c3ccccc3)o2)cc1,12,-1,10,21,-2,.,.,.,.,.
COc1ccc(N2CCN(C(=O)COC(=O)c3cccc(S(=O)(=O)Nc4cccc(C)c4)c3)CC2)cc1,3,-14,-8,17,9,.,.,.,.,.
CC1CCN(C(=O)c2ccc(-c3ccccc3Cl)o2)CC1,0,49,72*,6,42,66*,66*,82*,51*,65*
O=C(CCCCCNC(=O)c1ccccc1)N=Nc1c(O)[nH]c2c(Br)cc(Br)cc12,4,5,8,.,10,.,.,.,.,.
CCOC(=O)CC(=O)CSc1nc2ccc(OC)cc2cc1C,-3,-8,-5,2,-7,.,.,.,.,.
O=c1[nH]c(/C=C/c2ccccc2F)nc2ccccc12,7,83*,92*,i,96*,76*,79*,89*,91*,22
COc1cccc(NC(=O)c2ccc(CN3CCOCC3)cc2)c1,4,12,50*,8,39,27,21,57*,63*,34
COc1ccc(N=Nc2cc(C)ccc2O)cc1,14,96*,9,-11,99*,84*,97*,102*,92*,92*
Cn1nccc1-c1cc(Cl)cc(Cl)c1O,-2,-3,-30,-39,-5,.,.,.,.,.
CCC/C(O)=C1\C(=O)CCCC1=NCCc1c(C)[nH]c2ccc(OC)cc12,-23,10,-9,2,3,.,.,.,.,.
Cc1nnc(NC(=O)c2cc3ccccc3o2)s1,0,-5,-2,-14,2,.,.,.,.,.
CSc1ncccc1C(=O)OCC(=O)c1cc(C)n(C)c1C,.,37,54*,1,37,14,46,82*,73*,45
CN(C)c1ccc(N=Nc2ccc3ncccc3c2)cc1,.,.,.,35,.,.,.,.,.,.
Cc1cc(NC(=O)CSc2ccc(-c3nc4cc(C)c(C)cc4[nH]3)cn2)no1,2,0,6,-301,51*,-4,0,8,6,5
COc1ccc(Cc2nc(C)cc(Cl)n2)cc1[N+](=O)[O-],-3,7,-18,16,5,.,.,.,.,.
COc1ccccc1N1C(=O)N(C(C)=O)C2C1Nc1ccccc1N2C (stereo not given),-3,46,70*,-23,-5,1,2,1,3,-4
SMILES,Platelet DG rel,SENP8 block-1,SENP6 inh,SENP8 block-2,SENP7 block,SENP8 confirm,SENP6 confirm,SENP7 confirm,Casp3 select,Luc interf
Cc1ccccc1-c1cc2c(nn1)-c1ccccc1C2=O,5,96*,100*,105*,98*,83*,99*,102*,98*,56*
CCc1ccc(Nc2ncc3c(n2)CC(C)(C)CC3=O)cc1,2,-22,-20,-452,-12,.,.,.,.,.
COc1ccc(S(N)(=O)=O)cc1C(=O)OCC(=O)Nc1sccc1C#N,.,-20,-11,-5,-5,.,.,.,.,.
Cc1cc(NC(=O)COC(=O)c2c(C)nn(-c3ccccc3)c2C)no1,1,7,2,14,7,.,.,.,.,.
CC(C)NS(=O)(=O)c1ccc(NC(=O)C(C)OC(=O)CCC(=O)c2cccs2)cc1 (stereo not given),.,0,5,-2,-4,.,.,.,.,.
Cc1ccc(-c2cnc3c(Cl)c(C)nn3c2)cc1,25,68*,65*,4,94*,69*,70*,75*,80*,45
Cc1ccc(Nc2ncnc3c2oc2ccccc23)cc1,1,35,66*,-283,33,-7,23,74*,28,9
Cc1cccc(/C(N)=N/OC(=O)c2ccc3c(c2)OCO3)c1,64*,97*,98*,7,100*,100*,100*,103*,98*,99*
COc1ccc(-c2cc(=O)c3cc(OC)ccc3[nH]2)cc1,27,74*,84*,i,81*,17,78*,96*,93*,-5
O=C(Nc1nnc(Cc2ccc(F)cc2)s1)Nc1ccccc1F,3,-5,-6,27,3,.,.,.,.,.
